Screens deposited in PubChem BioAssay by National Center for Advancing Translational Sciences (NCATS).
Only some compounds are listed: those with a hit (about 0.34% of all), similar ones and a draw of the others.
Epigenetic reg: regulators of epigenetic silencing causing reporter derepression in mouse cells | hit rate 0.2% among 280,000 | AID 1865 | murine LDR cells, GFP reporter derepression, 30 h | Potency, µM (titrated, usually from 53.9 µM), without a hit: at the top dose GFP activation, usual class: activators; further: % of control where 0% means no effect; nearly all actives have a fitted effect of over 60% in size
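Derepression of a silenced CMV-GFP reporter in murine LDR cells is scored by enumerating GFP-positive cells with a laser-scanning microplate cytometer after 30 hours of treatment at 37 C.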
Vif-A3F inh: blocks the Vif interaction with APOBEC3F | HeLa A3F-eYFP + Vif (tagged APOBEC3F with the HIV-1 protein that degrades it), YFP fluorescence increase | Potency, µM (top dose mostly 46.1 µM), for the others: at the top dose activity, negative = active | hit rate 0.2% among 390,000 | AID 602313; further: % of control where 0% means no effect; nearly all actives have a fitted effect of over 65% in size
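Fluorescence increase (Ex 488/Em 500-530) after overnight compound treatment at 37 deg C flags inhibition of Vif-driven A3F-eYFP loss in stable HeLa A3F-eYFP/Vif cells seeded overnight beforehand.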
Vif-APOBEC3G blk: Vif-A3G binding inhibition | Potency, µM (series often up to 46.1 µM), for inactives: top-dose activity, negative = active, hits mostly inhibitors | Q9HC16 | hit rate 0.076% among 410,000 | HeLa A3G-eYFP + Vif (tagged APOBEC3G with the HIV-1 protein that degrades it), YFP fluorescence, overnight; further: on the % scale 0 is the no-effect control and ±100 the full control effect; nearly all actives have a fitted effect of over 60% in size
Target sequence (Q9HC16 whole entry, looked up): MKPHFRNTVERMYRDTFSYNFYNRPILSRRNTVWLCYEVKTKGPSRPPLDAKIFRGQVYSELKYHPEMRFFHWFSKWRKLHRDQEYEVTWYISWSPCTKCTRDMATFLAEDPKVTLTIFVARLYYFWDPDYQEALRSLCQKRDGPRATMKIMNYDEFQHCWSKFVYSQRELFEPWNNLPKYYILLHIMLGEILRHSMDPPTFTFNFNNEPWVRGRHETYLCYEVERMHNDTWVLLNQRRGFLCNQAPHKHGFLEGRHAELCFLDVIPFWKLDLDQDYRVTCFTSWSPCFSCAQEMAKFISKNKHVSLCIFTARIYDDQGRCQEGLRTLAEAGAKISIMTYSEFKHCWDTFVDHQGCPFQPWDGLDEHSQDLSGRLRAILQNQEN
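HeLa cells stably expressing Vif and C-terminally eYFP-tagged A3G, seeded overnight at 37 deg C, then exposed to compound by pintool overnight at 37 deg C. Rise in yellow fluorescence (Ex 488/Em 500-530, Acumen) marks blocked Vif-driven A3G degradation.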
An asterisk follows results filed as active; i = inactive; ? = inconclusive; / = no result shown; [ ] = dose if it differs, or a comment. The call rests on the fitted dose curve; in most records, active means well fitted curve in the direction sought with a large enough effect; inconclusive means small, poorly fitted or top-dose-only effect, or another doubt; inactive means no such curve, though single readings can be large; an effect the other way counts as inactive or inconclusive. Potency means the concentration at half of the fitted maximal effect.

SMILES	Epigenetic reg	Vif-A3F inh	Vif-APOBEC3G blk
OCc1cn(-c2ccccc2)nc1-c1ccco1	-5%	-2%	1%
N#Cc1c(N)n(Cc2ccccc2)c(=O)c2cc([N+](=O)[O-])ccc12	/	3%	-22%
C=CCOC(=O)C1=C(C)NC(C)=C(C(=O)OCC=C)C1c1cn(-c2ccccc2)nc1-c1ccco1	3%	-13%	8.9µM*
O=c1[nH]ccc2c(S(=O)(=O)N3CCCNCC3)cccc12	3%	/	/
Cc1ccc(SC2=C(Sc3ccc(C)cc3)C(=O)c3ccccc3C2=O)cc1	6%	8.9µM*	-10%
O=C(O)c1ccc(N2C(=O)CC(SC(=Nc3ccccc3)Nc3ccccc3)C2=O)cc1 (centres undefined)	5%	4%	0%
COc1cc(/C=C2/CC/C(=C/c3ccc(O)c(OC)c3)C2=O)ccc1O	25µM*	?	?
CCn1c2ccc(OC)cc2c2nc3ccccc3nc21	-2%	/	-18%
CCCOc1ccc(N)cc1N	?	22µM*	?
CC(=O)c1ccc(Nc2c([N+](=O)[O-])ccc3nonc23)cc1	/	-7%	-1%
CCOc1ccc(NC(=O)Cn2cc(C(=O)c3ccc(OCC)cc3)c(=O)c3cc4c(cc32)OCCO4)cc1	20µM*	0%	5%
Cc1ccc(NC(=O)Cn2c(=O)n(CCC(=O)NCc3ccccc3Cl)c(=O)c3ccccc32)cc1	9%	-28%	?
COc1cc2nc(=S)n3[nH]c(COc4ccccc4C)nc3c2cc1OC	-3%	5%	3%
O=S1(=O)Nc2c(ccc3cccnc23)-c2ccccc21	?	-1%	7.1µM*
CC(C)C(=O)NC(c1ccc(N(C)C)cc1)c1ccc2cccnc2c1O (centres undefined)	/	/	-8%
CC1=Nc2ccccc2/C1=C/c1ccc(N(C)C)cc1	/	/	-2%
COc1ccc(/C=C(/C#N)c2nc(-c3ccc(-c4ccccc4)cc3)cs2)cc1	-2%	-3%	-1%
N#C/C(=C\Nc1ccc2cn[nH]c2c1)c1nc(-c2ccc(Cl)cc2)cs1	7%	22µM*	-21%
Cc1c(CCC(=O)NCc2ccc(F)cc2)c(=O)oc2cc(O)ccc12	-2%	6%	-4%
CCCS(=O)(=O)c1ncc(Cl)c(C(=O)N2CCN(c3ccc(OC)cc3)CC2)n1	?	5%	-22%
CC1=C(c2ccc(C)c(C)c2)S(=O)(=O)N=C1N1CCC(C(=O)N2CCCCC2)CC1	0%	/	/
CCc1ccc(-c2nc(CN3CCCC(C(=O)N4CCN(c5cc(Cl)ccc5C)CC4)C3)c(C)o2)cc1 (centres undefined)	2%	1%	4%
c1ccc2c(c1)Nc1cc3ccccc3cc1S2	0%	1%	-1%
Cc1ccccc1CN1[C@H](C)[C@H](c2ccccc2)OCCS1(=O)=O	/	/	-5%
O=C(CN1C(=O)CSc2ncccc21)Nc1cccc(Cl)c1	/	10µM*	?
SMILES	Epigenetic reg	Vif-A3F inh	Vif-APOBEC3G blk
COc1ccc(C)cc1NC(=O)Cn1c(=O)oc2cc(S(=O)(=O)N3CCCCCC3)ccc21	0%	0%	2%
O=C(Nc1cc(C(F)(F)F)ccc1-n1cncn1)c1ccc([N+](=O)[O-])o1	/	13µM*	?
Cc1ccc2c(c1)Sc1c(ccc3ccccc13)N2	?	22µM*	?
Cc1ccccc1NC(=O)/C=C/c1ccc([N+](=O)[O-])s1	3.5µM*	10µM*	6.3µM*
Cc1ccnc2ccc(I)cc12	/	/	-1%
Cc1c(Cl)cccc1NC(=O)CN1C(=O)CSc2ncccc21	0%	/	/
O=CNc1ccc(/C=C/c2ccnc3ccccc23)cc1	/	/	-6%
O=C1c2ccccc2C(=O)c2c(/C=C/N3CCCCC3)ccnc21	/	22µM*	?
Cn1c(N)c(-c2ccccc2)c2ccc([N+](=O)[O-])cc2c1=O	/	?	8.9µM*
O=C(c1ccc(Cl)cc1)n1nc(-c2ccccc2)nc1NCc1ccco1	0%	1%	7%
Nc1c(C(=O)c2ccc(Cl)cc2)sc2nsc(SCCN3CCOCC3)c12	20µM*	?	?
Cc1noc(/C=C/c2cccnc2)c1[N+](=O)[O-]	/	0%	-28%
O=C(C[n+]1ccncc1)c1cccc2ccccc12	/	/	-4%
N[C@H](C(=O)O)C1C(C(=O)O)C1C(=O)O (some centres undefined)	0%	/	/
CCc1ccc(NC(=O)c2sc3nc(C)c(C(=O)Nc4ccc(C)cc4C)c(-c4ccco4)c3c2N)cc1	18µM*	13µM*	-30%
COc1cc(/C=C2/SC(=Nc3ccc(O)cc3)NC2=O)ccc1O	4%	25µM*	?
Cc1ccc(/C=C(\C#N)C(=O)Nc2cccc(Br)c2)o1	3%	/	/
CC(C)(C)n1ncc2c(=O)n(Cc3cccc(Oc4ccccc4)c3)cnc21	/	/	3%
CC1=Nc2ccccc2/C1=C\c1nc(-c2ccccc2)oc1O	0%	1%	-12%
Cc1ccc(NC(=O)COC(=O)c2ccccc2OCC(=O)N(C)C)cc1	/	/	-4%
COc1ccc(/C=C2\CCC(C3CCCC3)C2=O)c(OC)c1 (centres undefined)	/	-8%	7%
CCOc1ccc(NC(=O)Cn2c(=O)n(Cc3ccc(C(=O)NCc4ccc(C)cc4)cc3)c(=O)c3ccccc32)cc1	?	10µM*	-1%
CCOC(=O)c1nn(-c2ccc(Cl)cc2Cl)c(=N)c(C#N)c1C	11µM*	/	/
C#C[C@]1(O)CC[C@@H]2[C@H]3CCC4=Cc5oncc5C[C@]4(C)[C@@H]3CC[C@@]21C	0%[16.9 µM]	/	/
COc1ccc(C(=O)NC(C)CCc2ccccc2)cc1[N+](=O)[O-] (centres undefined)	/	-13%	4%
SMILES	Epigenetic reg	Vif-A3F inh	Vif-APOBEC3G blk
O=C(COC(=O)c1ccccn1)Nc1ccccc1OC(F)F	0%	?	-4%
O=C(Cn1cnc2ccccc21)Nc1ccc(SC(F)F)cc1	-1%	1%	-6%
O=C(N=Nc1c(O)[nH]c2ccccc12)Nc1ccccc1	/	2%	-7%
CCN(CC)c1ccc2cc(-c3nc(-c4ccc(OC)cc4)cs3)c(=O)oc2c1	?	-105%	6%
CCCOc1cc(N)ccc1C(=O)OCCN(CC)CC	1%[16.9 µM]	5%	2%
CC1=Nc2ccccc2/C1=C\c1nc(-c2ccc(C(F)(F)F)cc2)oc1O	13µM*	-2%	0%
Cc1nn(C)c2c1c(-c1ccccc1)cc(=O)n2Cc1ccc(Cl)cc1	0%	3%	-6%
CCCC(=O)NC(c1ccccc1OC)c1ccc2cccnc2c1O (centres undefined)	7.1µM*	?	-18%
CCOC(=O)N1CCC(NC(=O)c2cnn(-c3cccc(F)c3)c2-n2cccc2)CC1	-1%	-1%	-2%
CC(C)N1CCc2c(sc(NC(=O)Cc3ccccc3)c2C(N)=O)C1	/	-17%	7%
COc1ccc(C2CC(=O)Oc3c(C(CCN4CCOCC4)c4ccc5c(c4)OCO5)c(OC)cc(OC)c32)cc1 (centres undefined)	/	/	-5%
CC(C)C(=O)NC(c1ccco1)c1ccc2cccnc2c1O (centres undefined)	3.5µM*	6%	-6%
COc1ccc(C2Nc3ccccc3C(=O)N2c2ccccc2F)cc1COc1ccc(NC(C)=O)cc1 (centres undefined)	/	/	-19%
Cc1cc(C(=O)N/N=C/c2ccncc2)c(C)o1	0%	10%	1%
CC(=O)Nc1sc2c(c1-c1nc3ccccc3s1)CCN(C(C)C)C2	4µM*	11µM*	11µM*
